Results reported in PubChem BioAssay AID1619 (SRMLSC, 2009).
Screen size: about 220,000 compounds; about 830 (0.38%) were called active.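 How the source made its calls: active means compound inhibiting the enzyme by more than half at any dose during confirmatory dose-response retesting; inconclusive means strong single-dose inhibitors picked by rank but not retested; inactive means the rest.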 These entries were drawn from the full list. Potency and affinity values are given separately.

The compounds below were run against Leucine aminopeptidase (Plasmodium falciparum (isolate 3D7)) (UniProt Q8IL11) (assay: P. falciparum M17LAP inhibitors, primary screen, biochemical, fluorogenic H-Leu-NHMec substrate, 1536-well (AID 1619;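 further: plate controls were full reaction with DMSO carrier for no effect and no enzyme background for full effect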)). Conditions: recombinant M17LAP, H-Leu-NHMec fluorogenic kinetic assay; at 30 µM; active compounds read high.
Leucine aminopeptidase (Plasmodium falciparum (isolate 3D7)), sequence (Q8IL11 whole entry, looked up): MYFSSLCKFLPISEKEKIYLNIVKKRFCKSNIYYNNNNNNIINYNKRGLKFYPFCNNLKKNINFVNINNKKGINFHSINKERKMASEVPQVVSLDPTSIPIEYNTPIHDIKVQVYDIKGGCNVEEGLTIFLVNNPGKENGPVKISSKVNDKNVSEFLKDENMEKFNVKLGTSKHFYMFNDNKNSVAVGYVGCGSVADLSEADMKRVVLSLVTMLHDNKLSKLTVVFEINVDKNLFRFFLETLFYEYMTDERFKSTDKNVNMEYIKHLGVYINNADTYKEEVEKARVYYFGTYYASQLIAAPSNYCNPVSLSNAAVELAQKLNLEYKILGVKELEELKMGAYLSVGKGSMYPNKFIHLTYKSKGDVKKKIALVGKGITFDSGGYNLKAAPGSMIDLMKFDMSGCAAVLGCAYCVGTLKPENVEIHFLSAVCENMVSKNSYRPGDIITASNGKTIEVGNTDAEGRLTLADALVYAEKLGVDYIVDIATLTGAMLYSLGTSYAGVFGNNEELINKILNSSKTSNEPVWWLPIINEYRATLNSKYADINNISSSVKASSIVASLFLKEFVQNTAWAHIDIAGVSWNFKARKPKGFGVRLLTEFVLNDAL

inhibition, inactive:
Cc1ccc(C)c(Cn2c(=O)n(CCCC(=O)NCc3ccco3)c(=O)c3ccccc32)c1 10%
Cc1csc2nc(CCNS(=O)(=O)c3cccs3)cn12 -4.9%
O=C(NCc1ccccc1)C1=C[C@@H](c2ccc(Br)cc2)C[C@@H](OCc2ccc(CO)cc2)O1 7.8%
CCCc1[nH]nc2c1C(c1cn[nH]c1-c1ccc(F)cc1)C(C#N)=C(N)O2 (stereo unspecified) 29.9%
C=CCN(c1ccccc1)S(=O)(=O)c1cc(C(=O)NC2=NCCS2)ccc1Cl -0.31%
CC(C)Oc1cccc(C(=O)C2CCCN(Cc3cccn3-c3cccnc3)C2)c1 (stereo unspecified) 4.62%
O=C(COc1ccc(Br)cc1)Nc1nnc(-c2cccnc2)s1 -6.24%
Cc1ccc(C(=O)/C=C/c2c[nH]c3ccccc23)cc1 5.88%
COCCCNC(=O)c1ccccc1NS(C)(=O)=O -1.32%
CCOC(=O)C1CCN(S(=O)(=O)c2cnc[nH]2)CC1 3.88%
CC1CN(C(=S)c2cccc([N+](=O)[O-])c2)CC(C)O1 (stereo unspecified) 4.78%
Cc1nc2ccccc2n1C(=O)c1ccccc1[N+](=O)[O-] 7.68%
CCn1c(SCC(=O)Nc2cccc(C)n2)nnc1-c1ccco1 4.98%
Cc1ccccc1S(=O)(=O)Nc1nc2ccccc2nc1N1CCOCC1 16.6%
CC1=C(C(N)=O)C(c2ccccc2)n2nc(-c3cccs3)nc2N1 (stereo unspecified) -4.69%
O=C(CSc1nnc(CNc2cccc(C(F)(F)F)c2)n1Cc1ccco1)NCc1ccco1 7.9%
Cc1cc(NC(=O)CSc2nnc(CNc3cccc(C(F)(F)F)c3)n2Cc2ccco2)no1 7.47%
COc1ccc(NC(=O)CN(c2ccccc2)S(=O)(=O)N(C)C)cc1Cl -2.44%
COc1ccccc1-c1nnc(SCC(=O)N2CCOCC2)o1 -5.18%
Cc1ccc(S(=O)(=O)NC(=O)c2cc(C)n(-c3ccc(N(C)C)cc3)c2C)cc1 30.1%
Cc1ccc(S(=O)(=O)NC(=O)c2cc(C)n(-c3ccccc3)c2C)cc1 24.3%
CCCOC(=O)c1c(-c2ccc(C)cc2C)csc1NC(=O)C1C2CCC(O2)C1C(=O)O (stereo unspecified) 44.7%
CCOC(=O)c1c(NC(=O)/C=C/C(=O)O)sc(C)c1-c1ccc(F)cc1 9.12%
CCOC(=O)c1cc(NC(=O)C2C3CCC(O3)C2C(=O)O)cc(C(=O)OCC)c1 (stereo unspecified) -8.46%
CCOC(=O)c1c(-c2cccc3ccccc23)csc1NC(=O)C1C2CCC(O2)C1C(=O)O (stereo unspecified) 26.3%
O=C(O)C1C2CCC(O2)C1C(=O)Nc1ccc(F)cc1 (stereo unspecified) -6.52%
COC(=O)c1c(-c2ccc(C(C)(C)C)cc2)csc1NC(=O)C1C2CCC(O2)C1C(=O)O (stereo unspecified) 35.5%
CC(/C=N/NC(=O)c1ccccn1)=C\c1ccco1 9.53%
Cc1ccc([N+](=O)[O-])cc1-c1ccc(/C=N\n2nnnc2N)o1 14.9%
CSc1ccc(Cl)c(C(=O)OCC(=O)N(C)CCC#N)c1 1.64%
Cc1ccc(C)c(N(C(=O)Cn2nnc3ccccc32)C(C(=O)NCc2ccco2)c2ccncc2)c1 (stereo unspecified) -0.41%
O=C1CCC(=O)N1CN(C(=O)c1ccco1)c1ccccc1 -2.98%
Cc1ccc(SCC(=O)NN2C(=O)c3ccccc3C2=O)cc1 2.07%
O=C(Cc1ccccc1)NN1C(=O)c2ccccc2C1=O 23.7%
CCOc1cc(OCC)cc(C(=O)NC(=S)Nc2cccc(C(F)(F)F)c2)c1 3%
COC(=O)c1[nH]c(C)c(/C(O)=C2\C(=O)C(=O)N(CCN3CCOCC3)C2c2ccc(C)o2)c1C (stereo unspecified) 3.85%
COc1ccc(/C=C/C2=NN(C)C(=O)CC2)cc1 48.2%
Cc1ccc(NC(=O)c2cc(NC(=O)c3ccccc3C(=O)O)ccc2N2CCCCC2)cc1 -63%
O=C(O)CCC(=O)Nc1ccc(N2CCCCC2)c(C(=O)O)c1 10.6%
C/C(=N\NC(N)=S)C1(C)CC2(CC(C)(C)OC2=O)C(=O)O1 (stereo unspecified) -1.04%
O=C(CSc1nccc(=O)[nH]1)N1N=C2/C(=C/c3ccco3)CCCC2C1c1ccco1 (stereo unspecified) 13.7%
Nc1nc(SCC(=O)N2N=C3/C(=C/c4ccco4)CCCC3C2c2ccco2)n[nH]1 (stereo unspecified) 9.23%
COc1c(Cl)cc(-c2noc(C)c2C(=O)NCc2ccc3c(c2)OCO3)cc1Cl 2.83%
Cc1ccnc(NC(=O)C2CCC(CNc3c(N4CCCC4)c(=O)c3=O)CC2)c1 (stereo unspecified) 15.6%
CC(C)Nc1nnc(SC(C)C(=O)Nc2ccc(Cl)cn2)s1 (stereo unspecified) 5.71%
COC(=O)N/N=C/c1ccc(OC(=O)/C=C/c2ccco2)cc1 -6.97%
CCOc1cccc2sc(N(CCN(CC)CC)C(=O)c3cccc([N+](=O)[O-])c3)nc12 3.1%
COc1cc(NS(=O)(=O)c2ccc(NC(C)=O)cc2)nc(OC)n1 -0.66%
O=C(CSC1=NCCS1)Nc1ccc(S(=O)(=O)NC2CCCCC2)cc1 8.51%
O=C(COC(=O)c1n[nH]c2ccccc12)c1cc(F)ccc1F 3.93%
COC(=O)c1cc(NC(C)=O)ccc1N1CCOCC1 8.76%
CC(C)(C)c1ccc(C2C(C#N)=C(N)Oc3n[nH]c(-c4cccnc4)c32)cc1 (stereo unspecified) 3.44%
Cc1ccc(Cn2ccc(NC(=O)c3cc4nc5c(c(C(F)(F)F)n4n3)CCc3ccccc3-5)n2)cc1 13.9%
COc1ccc(C(CC(=O)Nc2ccc(F)cc2)c2ccccc2)cc1 (stereo unspecified) -0.86%
COc1ccc(NC(=O)C(CC(=O)O)C(C)c2ccccc2)cc1 (stereo unspecified) -2.5%
CCOc1ccc(NC(=O)C(CC(=O)O)Cc2ccccc2)cc1 (stereo unspecified) 1.68%
COc1ccc(NC(=O)C(Cc2ccccc2)n2cccc2)cc1 (stereo unspecified) -2.31%
COc1ccc(OC)c(NC(=O)C(CC(=O)O)Cc2ccc(Cl)cc2)c1 (stereo unspecified) 35.7%
COc1ccc(NC(=O)Cc2ccccc2)cc1 34.6%
COc1ccc(CC(CC(=O)O)C(=O)NCc2ccccc2)cc1 (stereo unspecified) -4.42%
COc1ccc(NC(=O)C(CC(=O)O)Cc2ccc(C)cc2)cc1 (stereo unspecified) 53%
CCOC(=O)Nc1ccc2nc3n(c(=O)c2c1)CCCCC3 9.64%
COc1ccc2ccccc2c1CN1CCN(Cc2ccccc2)CC1 7.12%
CN1CCN(c2cc(=O)n(Cc3ccc(F)cc3)c(=O)[nH]2)CC1 -0.83%
COc1ccc(-c2nc(=S)[nH][nH]2)cc1OC -3.54%
O=C(O)CC(Cc1ccc(Cl)cc1)C(=O)Nc1ccc([N+](=O)[O-])cc1 (stereo unspecified) 44.7%
O=C(O)CC(NNC(=O)c1ccccc1)C(=O)Nc1ccc([N+](=O)[O-])cc1 (stereo unspecified) 4.13%
c1ccc(COc2ccc(CNCc3cccs3)cc2)cc1 0.61%
Cc1cc(NC(=O)CSc2nnc(CNc3ccc(F)cc3)n2C2CCCCC2)no1 -6.09%
COc1cc2nc(C3CCC3)nc(N3CCN(c4ccccc4OC)CC3)c2cc1OC 7.31%
CCOc1c(Br)cc(CNc2ccc3c(c2)OCCO3)cc1OC 2.99%
COc1cc(CO)cc(Br)c1OCC(=O)O -4.17%
COc1cc(CNc2ccc(N3CCOCC3)cc2)cc(Br)c1OC -2.11%
CCOc1c(Br)cc(CNC2CCCCCCC2)cc1OC -3.96%
CCOC(=O)c1nc(Nc2ccc(C(=O)O)cc2)c2ccccc2n1 23.8%
CCOc1ccc(N2C(=O)/C(=C/c3ccccc3)N=C2SC)cc1 2.97%
COC1=C(OC)C(=O)C(CCCCCCCCCCO)=C(C)C1=O -2.37%
CS(=O)(=O)N(CC(=O)NC1CCCCC1)Cc1ccc(Cl)cc1 4.5%
O=C(CN1C(=O)c2ccccc2S1(=O)=O)NC1CCCC1 33.2%
O=C(CN1c2cccc3cccc(c23)S1(=O)=O)Nc1ccccc1 2.82%
O=C(CN1C(=O)c2ccccc2S1(=O)=O)Nc1cccnc1 27.9%
CN(c1cccc(NC(=O)CN2C(=O)c3ccccc3S2(=O)=O)c1)S(C)(=O)=O 51.6%
O=C(CN1C(=O)c2ccccc2S1(=O)=O)NC1CCCCCC1 5.61%
COc1ccc(NC(=O)CN2c3cccc4cccc(c34)S2(=O)=O)c(OC)c1 13.8%
O=C(CCN1C(=O)c2ccccc2S1(=O)=O)Nc1ccccc1 6.82%
CC(C)NC(=O)CN1C(=O)c2ccccc2S1(=O)=O 7.45%
COc1ccc(NS(=O)(=O)c2cccc(C(=O)N/N=C/c3ccc4c(c3)OCCO4)c2)cc1 6.63%
COc1ccccc1-c1noc(-c2cccnc2)n1 -3.7%
CCOC(=O)c1[nH]c(C)c(C(=O)N2CCc3c([nH]c4ccccc34)C2c2ccccn2)c1C (stereo unspecified) -1.65%
COC(=O)C(C(=O)NCC1CCCO1)C1CCCCCC1 (stereo unspecified) 13.6%
COC(=O)CSC(C)C(=O)Nc1nnc(C(C)C)s1 (stereo unspecified) -2.42%
CCc1nnc(NC(=O)C(CC)c2ccccc2)s1 (stereo unspecified) -2.8%
CC(C)c1nnc(NC(=O)CSc2nc3ccccc3s2)s1 -2.5%
CCOC(=O)CSC(CC)C(=O)Nc1nnc(C(C)C)s1 (stereo unspecified) 20.9%
CCC(Sc1nc2ccccc2s1)C(=O)Nc1nnc(C)s1 (stereo unspecified) 22.9%
CCc1nnc(NC(=O)C(C)C)s1 -5.28%
